# Rows were chosen to be rich in hits. Some 18% of all compounds tested hit in one or more screens of this group.
# TDP1 block = qHTS Assay for Inhibitors of Tyrosyl-DNA Phosphodiesterase (TDP1); Tyrosyl-DNA phosphodiesterase 1 (Homo sapiens), Q9NUW8; recombinant TDP1, AlphaScreen DNA substrate cleavage; Potency, µM (top dose mostly 130 µM), without a hit: top-dose activity change, negative = inhibition, actives largely listed as inhibitors; 350,000 tested, 0.28% active; AID 485290, 2010; note: potency is the fitted concentration of half-maximal effect; nearly all actives have a fitted effect of over 40% in size
#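 Signal: AlphaScreen proximity between streptavidin donor and anti-FITC acceptor beads on intact substrate. Reaction: Tdp1 1 nM, substrate 15 nM final, 5 min RT after 15 min compound preincubation.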
# IL-1B inflam inh = qHTS for Inhibitors of Inflammasome Signaling: IL-1-beta AlphaLISA Primary Screen; THP-1 LPS/ATP IL-1B secretion, AlphaLISA, 16 h; active compounds read low; activity change, % at 57.5 µM; 360,000 tested, 4.7% active; AID 743279, 2014; in the data active = activity change below about -50%; inconclusive = mostly about -30% to -49%
#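 THP-1 cells pretreated 1 hr with compounds (up to 57.5 uM final), then stimulated with LPS (250 ng/mL final) plus ATP (1.25 mM final); secreted IL-1B measured by AlphaLISA after 16 hr, decreased signal indicating inhibition.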
# DT40 TDP1 no CPT = qHTS for Inhibitors of human tyrosyl-DNA phosphodiesterase 1 (TDP1): qHTS in cells in absence of CPT; DT40 Tdp1-/- hTDP1 cells, no CPT, ATP luminescence, 48 h; Potency, µM (series often up to 46.2 µM), inactives show top-dose activity change, negative = growth inhibition, usual class: inhibitors; 420,000 tested, 15% active; note: potency is the fitted concentration of half-maximal effect; nearly all actives have a fitted effect of over 55% in size
#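 Growth kinetics read by CellTiter-Glo luminescence after ≥48 hr at 37 °C. Cells: DT40 Tdp1-/- stably carrying human TDP1, 400 per well, compound exposure in the absence of CPT (DMSO vehicle).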
# DT40 TDP1 CPT = qHTS for Inhibitors of human tyrosyl-DNA phosphodiesterase 1 (TDP1): qHTS in cells in presence of CPT; Potency, µM (series often up to 46.2 µM), for the others: top-dose activity change, negative = growth inhibition, actives largely listed as inhibitors; 420,000 tested, 12% active; chicken DT40 Tdp1-/-;hTDP1 cells + 20 nM CPT, ATP luminescence, 48 h; note: potency is the fitted concentration of half-maximal effect; nearly all actives have a fitted effect of over 55% in size
#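 Chicken DT40 Tdp1-/- cells stably complemented with human TDP1 were seeded at 400 cells/well in medium containing 20 nM camptothecin, exposed to pin-transferred compounds, and grown at 37 °C for at least 48 hr. Viability was read as ATP luminescence.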
# CtBP-E1A blk = qHTS Assay for Inhibitors of the CtBP/E1A Interaction; CtBP / adenovirus E1A interaction (AlphaScreen); AlphaScreen GST-E1A/His-CtBP binding, 1536-well; active compounds read low; activity change, % (no concentration beside the values); 340,000 tested, 0.49% active; in the data active = activity change below about -65%; inconclusive = mostly about -30% to -63%
#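 GST-E1A and His-tagged CtBP (125 nM each as 5X stock) were preincubated with pin-transferred compound for 2 h at 37 °C in the dark, then glutathione donor and nickel acceptor beads were added for 1 h before AlphaScreen reading.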
# Six1-Eya2 blk = qHTS Assay for Inhibitors of the Six1/Eya2 Interaction | activity change, % (test concentration not listed) | 360,000 tested, 0.56% active | AlphaScreen GST-Six1/His-Eya2 binding, biochemical; active compounds read low | Homeobox protein SIX1 (Homo sapiens) + Protein phosphatase EYA2 (Homo sapiens), …; in the data active = activity change below about -65%; inconclusive = mostly about -30% to -63%
# Target sequence (O00167 whole entry, looked up): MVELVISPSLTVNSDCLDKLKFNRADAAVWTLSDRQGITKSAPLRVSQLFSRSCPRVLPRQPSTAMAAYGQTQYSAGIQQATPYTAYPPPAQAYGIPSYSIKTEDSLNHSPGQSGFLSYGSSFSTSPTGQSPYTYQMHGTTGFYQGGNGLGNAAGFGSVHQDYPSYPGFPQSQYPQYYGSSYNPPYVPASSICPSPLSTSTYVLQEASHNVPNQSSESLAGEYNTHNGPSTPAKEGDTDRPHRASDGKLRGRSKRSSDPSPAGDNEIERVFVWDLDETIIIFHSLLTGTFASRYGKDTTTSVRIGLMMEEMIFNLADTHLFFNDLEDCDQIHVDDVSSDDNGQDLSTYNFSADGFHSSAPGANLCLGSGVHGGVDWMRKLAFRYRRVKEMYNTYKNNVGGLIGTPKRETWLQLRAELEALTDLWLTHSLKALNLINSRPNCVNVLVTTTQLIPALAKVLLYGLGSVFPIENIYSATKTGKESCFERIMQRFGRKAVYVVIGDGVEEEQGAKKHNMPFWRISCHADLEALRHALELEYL
# Target sequence (Q15475 whole entry, looked up): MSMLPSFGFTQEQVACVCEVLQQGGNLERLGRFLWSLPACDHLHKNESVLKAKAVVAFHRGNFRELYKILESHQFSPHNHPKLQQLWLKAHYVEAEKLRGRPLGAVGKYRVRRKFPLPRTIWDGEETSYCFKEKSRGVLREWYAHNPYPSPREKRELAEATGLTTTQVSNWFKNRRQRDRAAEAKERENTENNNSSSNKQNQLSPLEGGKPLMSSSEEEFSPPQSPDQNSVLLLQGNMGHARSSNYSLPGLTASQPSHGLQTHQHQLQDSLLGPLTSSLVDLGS
#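 GST-Six1 + His-Eya2 (5X stock: 250/500 nM); Tris pH 8.0, 300 mM NaCl, 0.05% BSA, 0.02% Tween 20; GSH donor/Ni acceptor beads; 1 h 37 °C dark; AlphaScreen readout.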
# An asterisk follows results filed as active; u = inconclusive; x = no result given; [ ] = dose if it differs, or a comment. Unless noted, calls come from the whole dose curve; as a rule, active = well fitted curve in the direction sought with a large enough effect; inconclusive = small, poorly fitted or top-dose-only effect, or another doubt; inactive = no such curve, though single readings can be large; an effect the other way counts as inactive or inconclusive. % is set by controls: 0 for no effect and ±100 for the full control effect.
SMILES,TDP1 block,IL-1B inflam inh,DT40 TDP1 no CPT,DT40 TDP1 CPT,CtBP-E1A blk,Six1-Eya2 blk
CC(=O)N1CCN(Cc2nc3cc(NC(=O)c4ccccc4)ccc3n2C)CC1,6.0%,4.0,11.7%,3.0%,5.0,-1.8
C=CCNc1nnc(SC2CC(=O)N(c3ccc(OC)cc3)C2=O)s1 (stereo not given),0.0%,-11.3,4.61µM*,3.66µM*,-10.6,0.5
CC1CCN(C(=O)Cn2cc(S(=O)(=O)CC(=O)N3CCOCC3)c3ccccc32)CC1,x,-1.3,-3.9%,-13.9%,2.2,0.7
NS(=O)(=O)c1cc(C(=O)NC2CCSc3ccccc32)ccc1Cl (stereo not given),1.26µM*,-14.3,-20.3%,9.6%,-0.1,u
CCCCn1c(SCC(=O)Nc2ccc3c(c2)OCO3)nc2c1c(=O)n(C)c(=O)n2C,2.1%,-20.0,u,16.4µM*,3.1,-11.0
CCN(C(=O)COC(=O)CSc1ccccc1)c1c(N)n(Cc2ccccc2)c(=O)[nH]c1=O,-18.7%,11.1,-8.5%,-21.1%,21.3,2.8
Cc1nc(-c2ccccc2)c(Cc2ccccc2O)c(=O)[nH]1,x,22.4,5.17µM*,5.8µM*,x,-1.7
COc1ccc(CCn2c(C3CCCCC3)nc3c(c(=O)c4ccccc4n3C)c2=O)cc1OC,0.0%,5.5,u,u,-13.8,-5.3
Cc1oc(-c2ccccc2)cc1C(=O)NC(Cc1c[nH]c2ccccc12)C(=O)O (stereo not given),2.7%,14.5,-12.2%,-24.9%,-4.8,-5.1
O=C(Nc1ccc2c(c1)OCO2)C1Cc2c(-c3ccc(Cl)cc3)ccnc2O1 (stereo not given),x,-53.1*,u,u,u,u
COC(=O)c1ccc2nc(C3CCCCC3)c(Cc3ccc(C)cc3)n2c1,x,6.3,23.1µM*,25.9µM*,1.7,1.4
COCCNC(=O)c1c(N)n(CCC2=CCCCC2)c2nc3ccccc3nc12,-1.8%,-71.6*,25.9µM*,u,27.1,2.9
CCN(CC)CC(=O)Nc1ccc2c(c1)Nc1ccccc1CC2,8.7%,-14.2,15.8µM*,u,-15.7,-29.1
O=C(NCCCN1CCN(c2ccccc2F)CC1)C1CCN(S(=O)(=O)N2CCOCC2)CC1,3.1%,15.4,3.7%,6.7%,-2.0,8.4
CC1CN(C(=O)c2ccc(CNS(=O)(=O)c3cccc(C(F)(F)F)c3)cc2)CC(C)O1 (stereo not given),-2.2%,0.0,u,u,-2.9,5.9
CSc1c(SCc2ccccc2)cnn(-c2ccccc2)c1=O,-5.5%,-98.1*,u,u,-9.8,10.1
O=C(Nc1cccc(S(=O)(=O)Nc2ccccc2Cl)c1)c1ccc(N2CCCC2)c([N+](=O)[O-])c1,-1.9%,2.3,-22.3%,-1.8%,u,-2.4
COc1ccc(CCNS(=O)(=O)c2ccccc2)cc1OC,3.3%,0.1,2.5%,-1.4%,6.9,3.7
Cc1ccc(C(=O)COC(=O)c2cnccn2)cc1,5.2%,25.0,-2.7%,9.6%,4.0,3.6
COc1ccc(CCN2C(=O)CSC2=Nc2ccc(C)cc2C)cc1OC,4.3%,14.5,23.1µM*,23.1µM*,-0.1,2.6
CCCCCCCCCCCC[n+]1ccc(/C=C/c2c[nH]c3ccccc23)c2ccccc21,x,x,2.24µM*,2.51µM*,x,x
Cc1ccc(S(=O)(=O)Cn2nnnc2C(CC(C)C)N2CCC(C(N)=O)CC2)cc1 (stereo not given),12.5%,-14.4,-15.4%,0.2%,-1.0,2.5
O=C(CCN1C(=O)/C(=C/c2ccc(F)cc2)SC1=S)NCCc1ccc(O)cc1,3.8%,2.7,u,-12.5%,2.4,-3.0
COc1cc2c(NC3CCN(C)CC3)nc(N3CCCN(C)CC3)nc2cc1OCCCN1CCOCC1,x,x,11.2µM*,7.94µM*,x,x
O=C1CC(c2ccccc2)Oc2cc(O)cc(O)c21 (stereo not given),x,-3.5,-26.1%,-20.0%,6.6,0.7
SMILES,TDP1 block,IL-1B inflam inh,DT40 TDP1 no CPT,DT40 TDP1 CPT,CtBP-E1A blk,Six1-Eya2 blk
COc1cccc(CN(C)C[C@@H]2OCc3cnnn3CCCC(=O)N([C@@H](C)CO)C[C@H]2C)c1,x,-13.8,-21.3%,2.3%,0.0,-0.7
O=S(=O)(c1ccc(OCC2CO2)cc1)c1ccc(OCC2CO2)cc1 (stereo not given),5.1%,-28.8,2.06µM*,1.84µM*,x,5.0
O=C1OCCN1C(=O)[C@H]1[C@H](c2ccc(F)cc2)C(c2ccc(F)cc2)=NN1c1ccc(Br)cc1,-5.1%,-61.2*,u,u,6.5,12.9
Cc1cc(C)cc(NC(=O)CN2C(=O)CSc3ccc(S(=O)(=O)N(C)C)cc32)c1,5.3%,x,16.4µM*,20.6µM*,x,x
CCCCOc1ccc(NC2=NC3(CCCC3)N=C(N)N2)cc1,1.1%,-28.2,16.4µM*,16.4µM*,-9.1,-3.7
Cc1ccc(S(=O)(=O)N2CCN(C(=O)CN3CCOCC3)C2C(C)C)cc1 (stereo not given),2.3%,15.0,-13.2%,-1.7%,-1.5,4.6
CCN(CC)CCOC(=O)c1ccc(N/C=C(/C#N)c2nc(-c3ccc(OC)c(OC)c3)cs2)cc1,x,-25.1,4.61µM*,-105.7%,-8.4,-5.7
Cc1cccc(NC(=O)CSc2nnc3scc(-c4ccccc4)n23)c1,x,x,20.6µM*,u,x,x
Cc1nc(C(C)NC(=O)c2cc(COc3ccc(F)c(F)c3)on2)cs1 (stereo not given),0.1%,-7.7,u,u,5.4,-4.8
Cc1cc(C)n2c(Nc3ccc4c(c3)OCCO4)c(-c3ccccc3)nc2n1,-2.1%[12.3 µM],-15.1,u,u,-7.2,-17.2
CCN(CC)S(=O)(=O)c1ccc(NC(=O)c2ccc(Cl)nc2)cc1,-0.6%,13.9,23.1µM*,u,3.4,-12.7
CCOC(=O)c1ccc(NC(=O)CCNS(=O)(=O)c2cccs2)cc1,-2.0%,21.6,u,-22.7%,-10.9,-10.5
